Targets with a hit are over-represented here; the source holds about 7,900 in all. About 0.6% of all pairs of compound and target were hits.
What was measured:
Assay in all cases: log2 fold change, soluble protein after heating vs DMSO (PISA); higher = thermal stabilisation; K562 cells, 10 uM, 30 min; active = over 0.2 and 3.5 SD of the protein, either way, in both replicates (recomputed)
[1] = compound: CS(=O)(=O)c1ccc(-c2cnc(N)c(C(=O)Nc3ccccc3)n2)cc1
Procedure, shortened: (§1)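 K562 cells at 2×10^6 cells/mL were treated for 30 min with 10 μM compound, and aliquots were heated for 3 min over 48°C-58°C before pooling. Extraction used PBS with 0.5% NP-40 at 4°C, and soluble protein was the supernatant after 21,000xg for 90 min, measured by TMTpro 16plex LC-MS/MS with channel sums equalised. Thermal stability values, relative to control samples and from duplicates, are log2 fold changes.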

crizotinib = compound: C[C@@H](Oc1cc(-c2cnn(C3CCNCC3)c2)cnc1N)c1c(Cl)ccc(F)c1Cl [crizotinib]
Procedure, shortened: as §1

[2] = compound: C[C@@H]1COCCN1C2=NC(=NC(=C2)C3(CC3)S(=O)(=O)C)C4=C5C=CNC5=CC=C4
Procedure, shortened: as §1

[3] = compound: C[C@H](C1=CC=C(C=C1)C(=O)NC2=C3C=CNC3=NC=C2)N
Procedure, shortened: as §1

duvelisib = compound: C[C@H](Nc1ncnc2nc[nH]c12)c1cc2cccc(Cl)c2c(=O)n1-c1ccccc1 [duvelisib]
Procedure, shortened: as §1

gandotinib = compound: Cc1cc(Nc2cc(CN3CCOCC3)c3nc(C)c(Cc4ccc(Cl)cc4F)n3n2)n[nH]1 [gandotinib]
Procedure, shortened: as §1

tozasertib = compound: Cc1cc(Nc2cc(N3CCN(C)CC3)nc(Sc3ccc(NC(=O)C4CC4)cc3)n2)n[nH]1 [tozasertib]
Procedure, shortened: as §1

[4] = compound: Cc1cc(SCc2sc(-c3ccc(C(F)(F)F)cc3)nc2C)ccc1OCC(=O)O
Procedure, shortened: as §1

doramapimod = compound: Cc1ccc(-n2nc(C(C)(C)C)cc2NC(=O)Nc2ccc(OCCN3CCOCC3)c3ccccc23)cc1 [doramapimod]
Procedure, shortened: as §1

ispinesib = compound: Cc1ccc(C(=O)N(CCCN)[C@@H](c2nc3cc(Cl)ccc3c(=O)n2Cc2ccccc2)C(C)C)cc1 [ispinesib]
Procedure, shortened: as §1

Measured: log2 fold change

POLA2 (UniProt Q14181)
active: gandotinib -0.287
inactive: [1] 0.116 | crizotinib -0.026 | [2] 0.143 | [3] -0.036 | duvelisib 0.121 | tozasertib 0.091 | [4] 0.047 | doramapimod -0.013 | ispinesib -0.028

PSMB6 (UniProt P28072)
Chain of UniProt P28072 (P28072 whole entry, looked up): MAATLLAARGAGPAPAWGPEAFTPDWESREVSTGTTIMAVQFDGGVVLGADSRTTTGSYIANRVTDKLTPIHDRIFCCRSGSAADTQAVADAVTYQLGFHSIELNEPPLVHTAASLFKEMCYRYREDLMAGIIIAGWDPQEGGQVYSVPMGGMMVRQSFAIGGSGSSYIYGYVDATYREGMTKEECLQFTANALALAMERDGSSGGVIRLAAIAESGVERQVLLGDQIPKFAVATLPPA
active: gandotinib 0.444
inactive: [1] 0.01 | crizotinib 0.096 | [2] 0.003 | [3] 0.059 | duvelisib -0.049 | tozasertib 0.011 | [4] -0.029 | doramapimod 0.049 | ispinesib -0.037

PRPF40A (UniProt O75400)
inactive: [1] -0.023 | crizotinib 0.071 | [2] 0.105 | [3] -0.061 | duvelisib 0.018 | gandotinib -0.04 | tozasertib 0.061 | [4] 0.104 | doramapimod 0.021 | ispinesib -0.034

PFDN1 (UniProt O60925)
inactive: [1] 0.018 | crizotinib 0.069 | [2] 0.264 | [3] -0.115 | duvelisib 0.175 | gandotinib 0.029 | tozasertib 0.072 | [4] 0.081 | doramapimod 0.018 | ispinesib 0.277

PISD (UniProt Q9UG56)
inactive: [1] 0 | crizotinib -0.023 | [2] 0.045 | [3] -0.018 | duvelisib 0.044 | gandotinib -0.004 | tozasertib -0.025 | [4] 0.036 | doramapimod 0.006 | ispinesib 0.02

PGGHG (UniProt Q32M88)
Chain of UniProt Q32M88 (Q32M88 whole entry, looked up): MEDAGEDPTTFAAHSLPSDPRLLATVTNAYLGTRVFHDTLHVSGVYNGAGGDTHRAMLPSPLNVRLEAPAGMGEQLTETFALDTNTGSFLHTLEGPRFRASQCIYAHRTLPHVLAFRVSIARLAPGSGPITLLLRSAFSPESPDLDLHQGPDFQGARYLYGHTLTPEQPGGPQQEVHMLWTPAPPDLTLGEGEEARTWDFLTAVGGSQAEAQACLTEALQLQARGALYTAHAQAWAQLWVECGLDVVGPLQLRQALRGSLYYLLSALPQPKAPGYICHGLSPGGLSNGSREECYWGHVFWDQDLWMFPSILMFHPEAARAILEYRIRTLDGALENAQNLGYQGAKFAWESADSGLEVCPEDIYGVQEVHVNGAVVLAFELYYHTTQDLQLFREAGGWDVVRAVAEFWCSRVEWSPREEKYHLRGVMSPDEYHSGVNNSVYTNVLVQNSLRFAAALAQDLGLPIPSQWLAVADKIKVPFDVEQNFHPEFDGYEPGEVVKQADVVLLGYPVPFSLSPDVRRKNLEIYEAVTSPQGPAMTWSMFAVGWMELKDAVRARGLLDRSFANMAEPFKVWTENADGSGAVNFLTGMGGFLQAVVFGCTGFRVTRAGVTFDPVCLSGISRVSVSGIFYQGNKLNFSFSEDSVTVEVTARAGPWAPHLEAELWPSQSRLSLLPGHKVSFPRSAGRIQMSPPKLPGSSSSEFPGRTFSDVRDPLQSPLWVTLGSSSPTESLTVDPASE
inactive: [1] 0.019 | crizotinib -0.01 | [2] 0.003 | [3] 0.175 | duvelisib 0.073 | gandotinib -0.039 | tozasertib -0.108 | [4] 0.049 | doramapimod 0.048 | ispinesib 0.05

PPIL4 (UniProt Q8WUA2)
inactive: [1] -0.022 | crizotinib -0.013 | [2] 0.027 | [3] -0.01 | duvelisib 0.025 | gandotinib 0 | tozasertib -0.026 | [4] 0.021 | doramapimod 0.019 | ispinesib -0.017

PSMC6 (UniProt P62333)
inactive: [1] 0.032 | crizotinib 0.022 | [2] -0.047 | [3] 0.116 | duvelisib -0.033 | gandotinib 0.054 | tozasertib 0.031 | [4] -0.002 | doramapimod 0.021 | ispinesib 0.007

PDCD2L (UniProt Q9BRP1)
inactive: [1] -0.059 | crizotinib -0.048 | [2] -0.083 | [3] 0.068 | duvelisib 0.053 | gandotinib 0.225 | tozasertib -0.007 | [4] 0.097 | doramapimod -0.058 | ispinesib 0.062

PTP4A1 (UniProt Q93096)
Chain of UniProt Q93096 (Q93096 whole entry, looked up): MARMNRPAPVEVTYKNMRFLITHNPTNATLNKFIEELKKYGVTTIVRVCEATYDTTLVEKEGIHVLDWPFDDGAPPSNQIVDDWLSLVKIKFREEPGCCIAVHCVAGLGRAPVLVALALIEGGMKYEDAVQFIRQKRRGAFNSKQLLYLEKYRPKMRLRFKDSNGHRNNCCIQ
inactive: [1] 0.04 | crizotinib 0.036 | [2] -0.006 | [3] -0.094 | duvelisib -0.013 | gandotinib -0.116 | tozasertib 0.018 | [4] -0.039 | doramapimod -0.037 | ispinesib 0.039

PLK1 (UniProt P53350)
inactive: [1] -0.113 | crizotinib -0.105 | [2] -0.194 | [3] 0.031 | duvelisib 0.012 | gandotinib 0.095 | tozasertib 0.037 | [4] -0.1 | doramapimod 0.032 | ispinesib 0.01

PCYT1B (UniProt Q9Y5K3)
inactive: [1] -0.008 | crizotinib -0.109 | [2] 0.147 | [3] -0.109 | duvelisib -0.019 | gandotinib -0.088 | tozasertib 0.024 | [4] 0.044 | doramapimod -0.036 | ispinesib 0.12

PLIN2 (UniProt Q99541)
inactive: [1] -0.103 | [2] 0.054 | [3] 0.03 | duvelisib 0.098 | gandotinib -0.31 | tozasertib -0.086 | [4] 0.031 | doramapimod -0.092
active: crizotinib -0.841 | ispinesib -2.6

POLR3B (UniProt Q9NW08)
inactive: [1] 0.038 | crizotinib -0.111 | [2] -0.004 | [3] 0.034 | duvelisib 0.007 | gandotinib -0.07 | tozasertib 0.101 | [4] 0.085 | doramapimod 0.03 | ispinesib -0.183

PLCB3 (UniProt Q01970)
inactive: [1] 0 | crizotinib -0.07 | [2] 0.014 | [3] 0.013 | duvelisib 0.019 | gandotinib 0.031 | tozasertib 0.041 | [4] 0.034 | doramapimod 0.014 | ispinesib -0.078

PDS5A (UniProt Q29RF7)
inactive: [1] 0.03 | crizotinib -0.383 | [2] 0.063 | [3] 0.043 | duvelisib 0.053 | gandotinib -0.099 | tozasertib 0.117 | [4] 0.182 | doramapimod -0.057 | ispinesib -0.127

PML (UniProt P29590)
inactive: [1] -0.011 | crizotinib 0.017 | [2] 0.025 | [3] -0.027 | duvelisib 0.072 | gandotinib -0.019 | tozasertib 0.07 | [4] -0.051 | doramapimod -0.054 | ispinesib -0.027

PEX11B (UniProt O96011)
inactive: [1] -0.042 | crizotinib 0.02 | [2] 0.148 | [3] -0.012 | duvelisib 0.081 | gandotinib -0.073 | tozasertib 0.065 | [4] 0.014 | doramapimod 0.002 | ispinesib 0.07

PNPLA2 (UniProt Q96AD5)
inactive: [1] 0.048 | crizotinib -0.055 | [2] 0.094 | [3] 0.095 | duvelisib 0.156 | gandotinib -0.303 | tozasertib -0.06 | [4] -0.065 | doramapimod 0.046
active: ispinesib -0.395

PTPA (UniProt Q15257)
Chain of UniProt Q15257 (Q15257 whole entry, looked up): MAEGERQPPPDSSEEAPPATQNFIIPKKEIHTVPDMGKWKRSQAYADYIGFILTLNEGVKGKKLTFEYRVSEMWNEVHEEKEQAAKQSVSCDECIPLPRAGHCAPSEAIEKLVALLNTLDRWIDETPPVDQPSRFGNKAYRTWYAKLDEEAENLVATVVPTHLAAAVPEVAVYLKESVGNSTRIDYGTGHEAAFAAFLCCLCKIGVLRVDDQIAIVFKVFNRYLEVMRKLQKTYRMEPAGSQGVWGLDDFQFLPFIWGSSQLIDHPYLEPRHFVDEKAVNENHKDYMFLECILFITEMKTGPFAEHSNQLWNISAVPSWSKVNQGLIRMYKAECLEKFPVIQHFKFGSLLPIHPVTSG
inactive: [1] -0.001 | crizotinib 0.028 | [2] 0.074 | [3] -0.117 | duvelisib 0.052 | gandotinib -0.037 | tozasertib 0.024 | [4] 0.013 | doramapimod -0.001 | ispinesib 0.091

PMPCA (UniProt Q10713)
inactive: [1] 0.006 | crizotinib -0.014 | [2] 0.033 | [3] -0.07 | duvelisib 0.055 | gandotinib -0.076 | tozasertib -0.022 | [4] -0.011 | doramapimod 0.028 | ispinesib -0.043

PIKFYVE (UniProt Q9Y2I7)
Chain of UniProt Q9Y2I7 (Q9Y2I7 whole entry, looked up): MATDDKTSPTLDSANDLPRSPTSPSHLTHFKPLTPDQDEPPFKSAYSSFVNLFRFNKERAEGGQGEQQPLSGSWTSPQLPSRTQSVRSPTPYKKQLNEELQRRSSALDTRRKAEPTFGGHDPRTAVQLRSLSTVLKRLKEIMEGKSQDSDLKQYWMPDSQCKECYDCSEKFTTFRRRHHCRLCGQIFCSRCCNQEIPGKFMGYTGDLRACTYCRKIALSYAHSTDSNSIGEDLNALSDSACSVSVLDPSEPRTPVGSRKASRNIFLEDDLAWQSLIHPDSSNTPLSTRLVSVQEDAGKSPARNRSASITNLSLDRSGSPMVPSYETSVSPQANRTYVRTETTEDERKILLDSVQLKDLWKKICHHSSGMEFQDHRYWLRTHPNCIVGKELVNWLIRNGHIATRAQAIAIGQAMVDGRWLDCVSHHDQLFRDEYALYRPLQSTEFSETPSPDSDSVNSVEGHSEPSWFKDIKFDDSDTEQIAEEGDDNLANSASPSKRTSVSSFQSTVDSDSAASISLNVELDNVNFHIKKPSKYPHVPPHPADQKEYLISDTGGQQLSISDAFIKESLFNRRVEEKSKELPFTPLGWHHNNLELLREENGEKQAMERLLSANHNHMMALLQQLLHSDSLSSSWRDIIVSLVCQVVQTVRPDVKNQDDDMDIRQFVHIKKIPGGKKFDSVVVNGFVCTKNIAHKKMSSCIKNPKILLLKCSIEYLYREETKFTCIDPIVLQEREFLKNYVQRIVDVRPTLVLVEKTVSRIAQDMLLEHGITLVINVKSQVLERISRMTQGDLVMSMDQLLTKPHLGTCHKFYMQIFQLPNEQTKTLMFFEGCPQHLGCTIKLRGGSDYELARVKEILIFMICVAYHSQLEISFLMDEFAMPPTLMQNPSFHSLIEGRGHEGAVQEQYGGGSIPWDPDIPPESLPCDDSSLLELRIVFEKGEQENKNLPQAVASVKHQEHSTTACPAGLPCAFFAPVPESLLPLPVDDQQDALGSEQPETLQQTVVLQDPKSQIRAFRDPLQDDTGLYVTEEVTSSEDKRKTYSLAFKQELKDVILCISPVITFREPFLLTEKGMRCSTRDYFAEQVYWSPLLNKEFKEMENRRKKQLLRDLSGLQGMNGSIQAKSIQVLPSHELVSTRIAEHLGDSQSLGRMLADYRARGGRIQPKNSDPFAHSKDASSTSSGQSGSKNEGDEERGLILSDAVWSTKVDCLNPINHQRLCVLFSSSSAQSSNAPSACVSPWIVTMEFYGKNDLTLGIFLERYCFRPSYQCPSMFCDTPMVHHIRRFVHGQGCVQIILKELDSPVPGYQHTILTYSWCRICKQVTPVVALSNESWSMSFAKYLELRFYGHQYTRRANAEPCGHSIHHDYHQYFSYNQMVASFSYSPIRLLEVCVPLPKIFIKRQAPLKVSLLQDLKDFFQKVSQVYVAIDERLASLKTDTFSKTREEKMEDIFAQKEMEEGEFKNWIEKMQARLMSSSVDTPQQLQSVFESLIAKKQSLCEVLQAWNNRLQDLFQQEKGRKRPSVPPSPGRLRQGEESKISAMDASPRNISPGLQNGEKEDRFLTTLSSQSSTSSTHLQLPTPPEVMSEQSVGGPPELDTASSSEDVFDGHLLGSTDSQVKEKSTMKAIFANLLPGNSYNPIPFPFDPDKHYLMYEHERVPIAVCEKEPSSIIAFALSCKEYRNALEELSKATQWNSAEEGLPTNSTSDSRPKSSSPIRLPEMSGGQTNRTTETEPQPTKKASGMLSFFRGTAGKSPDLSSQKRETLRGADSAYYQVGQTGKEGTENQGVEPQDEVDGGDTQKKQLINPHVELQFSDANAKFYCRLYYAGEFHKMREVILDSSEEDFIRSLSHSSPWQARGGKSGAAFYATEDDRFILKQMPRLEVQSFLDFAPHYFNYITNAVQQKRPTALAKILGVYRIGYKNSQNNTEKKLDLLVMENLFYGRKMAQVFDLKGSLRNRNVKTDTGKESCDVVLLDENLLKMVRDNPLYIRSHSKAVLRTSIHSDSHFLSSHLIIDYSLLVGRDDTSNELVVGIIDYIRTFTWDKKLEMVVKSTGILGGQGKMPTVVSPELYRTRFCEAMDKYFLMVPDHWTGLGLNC
inactive: [1] -0.016 | crizotinib -0.068 | [2] 0.096 | [3] 0.073 | duvelisib 0.005 | gandotinib -0.062 | tozasertib -0.005 | [4] 0.091 | doramapimod 0.023 | ispinesib -0.061

POLR2I (UniProt P36954)
inactive: [1] 0.003 | crizotinib 0.334 | [2] 0.052 | [3] 0.001 | duvelisib 0.085 | gandotinib 0.336 | tozasertib -0.086 | [4] -0.032 | doramapimod -0.047 | ispinesib 0.127

PRCP (UniProt P42785)
inactive: [1] 0.012 | crizotinib -0.078 | [2] -0.088 | [3] -0.037 | duvelisib 0.045 | gandotinib 0.006 | tozasertib 0.036 | [4] -0.037 | doramapimod -0.034 | ispinesib -0.096

PSMD2 (UniProt Q13200)
Chain of UniProt Q13200 (Q13200 whole entry, looked up): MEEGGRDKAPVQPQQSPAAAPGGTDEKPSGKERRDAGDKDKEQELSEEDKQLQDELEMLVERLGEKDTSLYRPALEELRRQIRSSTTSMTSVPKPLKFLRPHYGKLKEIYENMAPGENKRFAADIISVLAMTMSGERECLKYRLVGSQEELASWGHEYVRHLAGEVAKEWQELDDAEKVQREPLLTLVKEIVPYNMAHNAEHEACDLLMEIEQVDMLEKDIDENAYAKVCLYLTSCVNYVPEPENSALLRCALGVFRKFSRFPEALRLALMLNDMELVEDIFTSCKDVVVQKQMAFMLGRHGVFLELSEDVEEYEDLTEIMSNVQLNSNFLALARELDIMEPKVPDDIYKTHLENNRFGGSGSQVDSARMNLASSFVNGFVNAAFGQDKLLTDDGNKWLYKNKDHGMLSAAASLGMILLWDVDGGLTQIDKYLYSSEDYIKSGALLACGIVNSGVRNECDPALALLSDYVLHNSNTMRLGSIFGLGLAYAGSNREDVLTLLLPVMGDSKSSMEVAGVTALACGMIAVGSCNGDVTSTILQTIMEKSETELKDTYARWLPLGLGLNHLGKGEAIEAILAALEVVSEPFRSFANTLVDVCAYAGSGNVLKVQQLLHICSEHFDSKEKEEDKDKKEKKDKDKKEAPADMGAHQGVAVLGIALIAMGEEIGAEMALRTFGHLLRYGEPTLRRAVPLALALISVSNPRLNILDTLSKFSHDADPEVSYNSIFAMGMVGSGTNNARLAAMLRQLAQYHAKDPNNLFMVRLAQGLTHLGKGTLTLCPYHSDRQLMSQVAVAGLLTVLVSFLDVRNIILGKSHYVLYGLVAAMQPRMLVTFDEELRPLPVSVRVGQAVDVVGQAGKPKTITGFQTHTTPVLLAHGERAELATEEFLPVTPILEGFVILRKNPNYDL
inactive: [1] 0.017 | crizotinib 0.019 | [2] -0.063 | [3] 0.075 | duvelisib -0.064 | gandotinib 0.015 | tozasertib 0.023 | [4] 0.004 | doramapimod 0.021 | ispinesib -0.017

PLCG1 isoform 2 (UniProt P19174)
inactive: [1] 0.016 | [2] -0.09 | [3] 0.16 | duvelisib -0.037 | gandotinib 0.107 | tozasertib 0.016 | [4] 0.161 | doramapimod 0.001 | ispinesib -0.178
active: crizotinib -0.412

PRKCA (UniProt P17252)
inactive: [1] -0.023 | crizotinib -0.081 | [2] 0.044 | [3] -0.041 | duvelisib 0.158 | gandotinib -0.227 | tozasertib -0.052 | [4] 0.232 | doramapimod 0.01 | ispinesib -0.112

POLR2D (UniProt O15514)
inactive: [1] 0.006 | crizotinib 0.192 | [2] -0.08 | [3] 0.038 | duvelisib 0.065 | gandotinib 0.158 | tozasertib -0.012 | [4] -0.068 | doramapimod -0.024 | ispinesib 0.017

PEX16 isoform 2 (UniProt Q9Y5Y5)
inactive: [1] -0.001 | crizotinib -0.142 | [2] 0.052 | [3] -0.072 | duvelisib 0.096 | gandotinib -0.104 | tozasertib 0.018 | [4] 0.057 | doramapimod 0.106 | ispinesib -0.23

PKM isoform 2 (UniProt P14618)
Chain of UniProt P14618 (P14618 whole entry, looked up): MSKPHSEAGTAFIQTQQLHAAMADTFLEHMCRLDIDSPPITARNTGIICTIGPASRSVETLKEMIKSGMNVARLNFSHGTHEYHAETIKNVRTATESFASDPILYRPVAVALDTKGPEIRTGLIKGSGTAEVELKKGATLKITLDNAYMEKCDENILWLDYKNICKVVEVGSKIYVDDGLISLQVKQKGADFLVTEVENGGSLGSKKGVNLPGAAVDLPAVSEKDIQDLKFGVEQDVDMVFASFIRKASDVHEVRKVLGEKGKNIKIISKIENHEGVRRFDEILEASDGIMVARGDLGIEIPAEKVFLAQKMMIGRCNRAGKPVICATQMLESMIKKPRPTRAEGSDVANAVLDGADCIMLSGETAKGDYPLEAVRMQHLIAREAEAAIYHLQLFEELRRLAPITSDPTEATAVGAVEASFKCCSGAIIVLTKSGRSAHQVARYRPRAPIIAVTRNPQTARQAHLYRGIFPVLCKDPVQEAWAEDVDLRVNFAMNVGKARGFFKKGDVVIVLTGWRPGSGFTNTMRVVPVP
inactive: [1] -0.053 | crizotinib -0.033 | [2] -0.154 | duvelisib -0.001 | gandotinib 0.131 | tozasertib 0.056 | [4] 0.12 | doramapimod 0.029 | ispinesib 0.016

Reference: the supplement of paper PMC10849652
